The text below walks through data of paper PMC10812921, “Transcriptional Coactivator BOB1 (OBF1, OCA-B) Modulates the Specificity of DNA Recognition by the POU-Domain Factors OCT1 and OCT2 in a Monomeric Configuration”.

Assay [1] concerns the target POU1 (OCT1 POU domain) (human, UniProt P14859 260-458). In words: EMSA-SELEX-seq; no BOB1; 20 mM Tris-HCl pH 7.6, 140 mM NaCl, 10% glycerol, 0.5 mM EDTA, 0.05% Triton X-100, 0.1 mg/mL BSA, 0.1 mg/mL poly(dI-dC), 5 mM DTT, room temperature, 20 min; high values mean tight binding. The note with it: protein: recombinant; dsDNA, one strand shown. In short, it runs like this:
(§1)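 Tagged POU-domain proteins were expressed in E. coli BL21, purified under denaturing conditions and renatured. Then 30 ng was mixed with 300 ng of a PCR-amplified double-stranded random 35-nt library, with or without 28 ng coactivator protein, in 20 μL Tris–HCl pH 7.6 binding buffer for 20 min at RT. Complex bands were cut from native 6% PAGE, eluted and PCR-amplified over four rounds, then Illumina-sequenced. Binding preference is the percentage of sequenced 8-mers matching a motif pattern.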
Background: In EMSA bound probe runs differently from free probe, usually more slowly.

The target in assay [2] is T1, POU2 (OCT2 POU domain) (human, UniProt P09086 175-386).
T1 sequence: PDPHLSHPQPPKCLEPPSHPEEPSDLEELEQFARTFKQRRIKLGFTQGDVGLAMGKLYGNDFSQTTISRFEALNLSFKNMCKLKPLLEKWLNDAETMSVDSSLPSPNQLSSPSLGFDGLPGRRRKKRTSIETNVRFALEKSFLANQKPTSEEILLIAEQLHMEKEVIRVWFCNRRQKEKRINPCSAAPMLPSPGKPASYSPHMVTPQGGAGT
Described as above. The note with it: protein: recombinant; dsDNA, one strand shown. In short, it runs like this: as §1

In assay [3] the target is POU1 (OCT1 POU domain);BOB1 (OBF1, OCA-B) (human;human, UniProt P14859;Q16633 260-458;1-256, |). In words: EMSA-SELEX-seq; with BOB1 (ternary complex band); 20 mM Tris-HCl pH 7.6, 140 mM NaCl, 10% glycerol, 0.5 mM EDTA, 0.05% Triton X-100, 0.1 mg/mL BSA, 0.1 mg/mL poly(dI-dC), 5 mM DTT, room temperature, 20 min; high values mean tight binding. The note with it: protein: recombinant;recombinant; copies: 1;1; dsDNA, one strand shown. The gist of the method: as §1

In assay [4] the target is T2, POU2 (OCT2 POU domain);BOB1 (OBF1, OCA-B) (human;human, UniProt P09086;Q16633 175-386;1-256, |).
T2 sequence 1: T1 sequence
T2 sequence 2: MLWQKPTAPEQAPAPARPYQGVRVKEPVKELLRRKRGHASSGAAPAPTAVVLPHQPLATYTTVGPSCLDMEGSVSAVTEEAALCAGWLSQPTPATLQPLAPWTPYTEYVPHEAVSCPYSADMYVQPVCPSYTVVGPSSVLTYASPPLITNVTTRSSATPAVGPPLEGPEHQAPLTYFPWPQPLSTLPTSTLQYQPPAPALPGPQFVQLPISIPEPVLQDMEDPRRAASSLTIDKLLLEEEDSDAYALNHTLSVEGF
Described as above. The note with it: protein: recombinant;recombinant; copies: 1;1; dsDNA, one strand shown. In short, it runs like this: as §1

POU1 (OCT1 POU domain), sequence (P14859 260-458): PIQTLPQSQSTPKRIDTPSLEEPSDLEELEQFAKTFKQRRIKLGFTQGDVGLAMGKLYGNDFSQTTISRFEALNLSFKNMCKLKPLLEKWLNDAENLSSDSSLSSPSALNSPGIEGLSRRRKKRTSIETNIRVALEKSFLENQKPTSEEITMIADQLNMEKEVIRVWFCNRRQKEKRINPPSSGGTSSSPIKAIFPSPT

As to ACGTGAAC, the binding signal is 0.0153 % of ANNNNAAN 8-mers in assay [1], 0.0247 % of ANNNNAAN 8-mers in assay [2], 0.0215 % of ANNNNAAN 8-mers in assay [3] and 0.0206 % of ANNNNAAN 8-mers in assay [4].
As to AATAAAAT, the binding signal in assay [1] is 0.214 % of ANNNNAAN 8-mers; in assay [2], 0.214 % of ANNNNAAN 8-mers; in assay [3], 0.185 % of ANNNNAAN 8-mers; in assay [4], 0.164 % of ANNNNAAN 8-mers.
Regarding AAAAGAAC, the binding signal was 0.0351 % of ANNNNAAN 8-mers in assay [1], 0.0443 % of ANNNNAAN 8-mers in assay [2], 0.0468 % of ANNNNAAN 8-mers in assay [3] and 0.0338 % of ANNNNAAN 8-mers in assay [4].
For the sequence AGCCTAAG, the binding signal in assay [1] was 0.0183 % of ANNNNAAN 8-mers; in assay [2], 0.0207 % of ANNNNAAN 8-mers; in assay [3], 0.0219 % of ANNNNAAN 8-mers; in assay [4] it was 0.0149 % of ANNNNAAN 8-mers.
Take AACAGAAA: the binding signal in assay [1] was 0.042 % of ANNNNAAN 8-mers; in assay [2] it was 0.0409 % of ANNNNAAN 8-mers; in assay [3], 0.0355 % of ANNNNAAN 8-mers; in assay [4], 0.033 % of ANNNNAAN 8-mers.
For AGCGCAAC the same measures were 0.0103 % of ANNNNAAN 8-mers, 0.0104 % of ANNNNAAN 8-mers, 0.0125 % of ANNNNAAN 8-mers and 0.0107 % of ANNNNAAN 8-mers.
Consider AGAATAAG, for which the binding signal in assay [1] was 0.0686 % of ANNNNAAN 8-mers; in assay [2], 0.101 % of ANNNNAAN 8-mers; in assay [3] it was 0.0527 % of ANNNNAAN 8-mers; in assay [4], 0.0702 % of ANNNNAAN 8-mers.
Take AATGCAAC: the binding signal was 0.0435 % of ANNNNAAN 8-mers in assay [1], 0.0409 % of ANNNNAAN 8-mers in assay [2], 0.046 % of ANNNNAAN 8-mers in assay [3] and 0.0413 % of ANNNNAAN 8-mers in assay [4].
For AGGTCAAC the same measures were 0.0198 % of ANNNNAAN 8-mers, 0.0288 % of ANNNNAAN 8-mers, 0.0269 % of ANNNNAAN 8-mers and 0.0289 % of ANNNNAAN 8-mers.
As for ACTACAAG, the binding signal in assay [1] was 0.0194 % of ANNNNAAN 8-mers; in assay [2], 0.0201 % of ANNNNAAN 8-mers; in assay [3] it was 0.0183 % of ANNNNAAN 8-mers; in assay [4] it was 0.0231 % of ANNNNAAN 8-mers.
In the case of ATCAGAAA, the binding signal was 0.0446 % of ANNNNAAN 8-mers in assay [1], 0.0529 % of ANNNNAAN 8-mers in assay [2], 0.0546 % of ANNNNAAN 8-mers in assay [3] and 0.0438 % of ANNNNAAN 8-mers in assay [4].
The like results for AGGTGAAC were, in that order, 0.021 % of ANNNNAAN 8-mers, 0.0259 % of ANNNNAAN 8-mers, 0.0222 % of ANNNNAAN 8-mers and 0.0264 % of ANNNNAAN 8-mers.
For ACGACAAA the same measures were 0.0217 % of ANNNNAAN 8-mers, 0.0299 % of ANNNNAAN 8-mers, 0.0222 % of ANNNNAAN 8-mers and 0.0256 % of ANNNNAAN 8-mers.
The like results for AACGAAAT were, in that order, 0.0744 % of ANNNNAAN 8-mers, 0.0783 % of ANNNNAAN 8-mers, 0.0675 % of ANNNNAAN 8-mers and 0.0636 % of ANNNNAAN 8-mers.
For AGCTTAAC, the binding signal is 0.0194 % of ANNNNAAN 8-mers in assay [1], 0.0219 % of ANNNNAAN 8-mers in assay [2], 0.0195 % of ANNNNAAN 8-mers in assay [3] and 0.0165 % of ANNNNAAN 8-mers in assay [4].
For AGGCAAAT the same measures were 0.77 % of ANNNNAAN 8-mers, 0.546 % of ANNNNAAN 8-mers, 2.22 % of ANNNNAAN 8-mers and 2.15 % of ANNNNAAN 8-mers.
For AGGTTAAT the same measures were 0.174 % of ANNNNAAN 8-mers, 0.216 % of ANNNNAAN 8-mers, 0.0921 % of ANNNNAAN 8-mers and 0.108 % of ANNNNAAN 8-mers.
For ACGGTAAC the same measures were 0.0164 % of ANNNNAAN 8-mers, 0.0259 % of ANNNNAAN 8-mers, 0.0144 % of ANNNNAAN 8-mers and 0.0239 % of ANNNNAAN 8-mers.
With ATTTAAAT, the binding signal in assay [1] was 2.83 % of ANNNNAAN 8-mers; in assay [2], 2.38 % of ANNNNAAN 8-mers; in assay [3], 0.709 % of ANNNNAAN 8-mers; in assay [4] it was 0.832 % of ANNNNAAN 8-mers.
On to AAACTAAC, for which the binding signal in assay [1] is 0.0256 % of ANNNNAAN 8-mers; in assay [2], 0.0316 % of ANNNNAAN 8-mers; in assay [3] it was 0.03 % of ANNNNAAN 8-mers; in assay [4], 0.0289 % of ANNNNAAN 8-mers.
The like results for AGCCGAAG were, in that order, 0.0168 % of ANNNNAAN 8-mers, 0.0201 % of ANNNNAAN 8-mers, 0.0195 % of ANNNNAAN 8-mers and 0.0182 % of ANNNNAAN 8-mers.
For AACACAAC the same measures were 0.016 % of ANNNNAAN 8-mers, 0.019 % of ANNNNAAN 8-mers, 0.014 % of ANNNNAAN 8-mers and 0.0272 % of ANNNNAAN 8-mers.
For AGTGGAAT the same measures were 0.0995 % of ANNNNAAN 8-mers, 0.121 % of ANNNNAAN 8-mers, 0.0847 % of ANNNNAAN 8-mers and 0.104 % of ANNNNAAN 8-mers.
Turning to AGCGTAAC, the binding signal is 0.0168 % of ANNNNAAN 8-mers in assay [1], 0.0207 % of ANNNNAAN 8-mers in assay [2], 0.0144 % of ANNNNAAN 8-mers in assay [3] and 0.0149 % of ANNNNAAN 8-mers in assay [4].
Take AATGAAAT: the binding signal in assay [1] was 0.139 % of ANNNNAAN 8-mers; in assay [2], 0.157 % of ANNNNAAN 8-mers; in assay [3] it was 0.14 % of ANNNNAAN 8-mers; in assay [4] it was 0.121 % of ANNNNAAN 8-mers.
For ATGGCAAG the same measures were 0.0355 % of ANNNNAAN 8-mers, 0.0414 % of ANNNNAAN 8-mers, 0.0351 % of ANNNNAAN 8-mers and 0.0371 % of ANNNNAAN 8-mers.
For ACATTAAC the same measures were 0.0984 % of ANNNNAAN 8-mers, 0.115 % of ANNNNAAN 8-mers, 0.0402 % of ANNNNAAN 8-mers and 0.0363 % of ANNNNAAN 8-mers.
As for AGCTCAAG, the binding signal in assay [1] is 0.0183 % of ANNNNAAN 8-mers; in assay [2], 0.0173 % of ANNNNAAN 8-mers; in assay [3], 0.0187 % of ANNNNAAN 8-mers; in assay [4], 0.0206 % of ANNNNAAN 8-mers.
